The source made the active and inactive calls. How the source made its calls: active means hit-call score of the fitted dose curve at least 0.9, where 1 is the maximum; inactive means score below 0.9.
Key:
[1] = BSK_BE3C_SRB: Viability Assessment in the BioMAP Diversity Plus: BE3C Assay (AID 2283028); conditions: primary human bronchial epithelial cells
Method in brief: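 Cytotoxicity read-out: SRB (0.1%) staining of TCA-fixed (10%) human lung bronchial epithelial cells, absorbance 560 nm, 24 h post-dosing. Curves fitted both directions relative to DMSO.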

[2] = read-out: Thrombomodulin, THBD (gene 7056); experiment: BSK_3C_Thrombomodulin: BioMAP Diversity Plus: 3C Assay for Thrombomodulin Biomarker Activity (AID 2283029); conditions: primary human endothelial cells (HUVEC); actives raise or lower the signal
Method in brief: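 Human umbilical vein endothelial cells were exposed to chemicals for 24 h; cell-surface thrombomodulin quantified by ELISA, with bidirectional fitting against DMSO baseline.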

[3] = read-out: Urokinase-type plasminogen activator receptor (uPAR), PLAUR (gene 5329); experiment: BSK_4H_uPAR: BioMAP Diversity Plus: 4H Assay for Urokinase-type plasminogen activator receptor (uPAR) Biomarker Activity (AID 2283030); conditions: primary human endothelial cells (HUVEC); actives raise or lower the signal
Method in brief: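 uPAR level read by ELISA on HUVEC cultures (BioMAP 4H) 24 h post-dosing, analyzed for gain or loss relative to DMSO. Parallel SRB staining assessed overt cytotoxicity.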

[4] = read-out: Vascular endothelial growth factor receptor 2 (Homo sapiens) (UniProt P35968); experiment: BSK_4H_VEGFRII: BioMAP Diversity Plus: 4H Assay for Vascular endothelial growth factor receptor 2 (VEGFR2) Biomarker Activity (AID 2283031); conditions: primary human endothelial cells (HUVEC); actives raise or lower the signal
Method in brief: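 Measured by ELISA after 24 h of compound treatment: VEGFR2 on primary human umbilical vein endothelial cells, fitted in both directions relative to DMSO. Parallel cultures received SRB staining (560 nm) for overt cytotoxicity.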

[5] = read-out: Vascular cell adhesion molecule 1 (VCAM1), VCAM1 (gene 7412); experiment: BSK_4H_VCAM1: BioMAP Diversity Plus: 4H Assay for Vascular cell adhesion molecule 1 (VCAM1) Biomarker Activity (AID 2283033); conditions: primary human endothelial cells (HUVEC); actives raise or lower the signal
Method in brief: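 Primary human umbilical vein endothelial cells, 4H stimulation system, treated for 24 h; cell-surface VCAM-1 quantified by ELISA. Bidirectional fitting against DMSO; cytotoxicity tracked by SRB total-protein staining in parallel cultures.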

[6] = read-out: Interferon-gamma inducible Protein 10 (IP10), CXCL10 (gene 3627); experiment: BSK_BE3C_IP10: BioMAP Diversity Plus: BE3C Assay for Interferon-gamma inducible Protein 10 (IP10) Biomarker Activity (AID 2283034); conditions: primary human bronchial epithelial cells; actives raise or lower the signal
Method in brief: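 Primary human bronchial epithelial cells, with IP-10 measured by ELISA 24 hours after chemical dosing. Bidirectional fit against DMSO; cytotoxicity checked by SRB total protein staining in parallel cultures.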

[7] = read-out: Monokine induced gamma interferon (MIG), CXCL9 (gene 4283); experiment: BSK_BE3C_MIG: BioMAP Diversity Plus: BE3C Assay for Monokine induced gamma interferon (MIG) Biomarker Activity (AID 2283035); conditions: primary human bronchial epithelial cells; actives raise or lower the signal;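 further: MIG protein measured by ELISA in BE3C cultures after 24 h of dosing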
Method in brief: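 ELISA read-out of MIG in human lung bronchial epithelial primary cultures, 24 h post-dosing. Bidirectional curve fit vs DMSO baseline.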

[8] = read-out: Transforming growth factor beta 1 (TGFb1), TGFB1 (gene 7040); experiment: BSK_BE3C_TGFb1: BioMAP Diversity Plus: BE3C Assay for Transforming growth factor beta 1 (TGFb1) Biomarker Activity (AID 2283036); conditions: primary human bronchial epithelial cells; actives raise or lower the signal
Method in brief: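 Primary human bronchial epithelial cells dosed with chemical; TGF-b1 measured by ELISA 24 h after dosing. Bidirectional curve fitting against DMSO negative control; SRB total-protein staining in parallel cultures gauged cytotoxicity.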

[9] = read-out: Plasminogen activator inhibitor-1 (PAI1), SERPINE1 (gene 5054); experiment: BSK_BE3C_PAI1: BioMAP Diversity Plus: BE3C Assay for Plasminogen activator inhibitor-1 (PAI1) Biomarker Activity (AID 2283037); conditions: primary human bronchial epithelial cells; actives raise or lower the signal
Method in brief: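 Primary human bronchial epithelial cells (BE3C system) exposed 24 h; PAI-1 quantified by ELISA. Parallel sulforhodamine B staining of total protein flags cytotoxicity. Bidirectional fit versus DMSO.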

[10] = read-out: urokinase plasminogen activator (uPA), PLAU (gene 5328); experiment: BSK_BE3C_uPA: BioMAP Diversity Plus: BE3C Assay for urokinase plasminogen activator (uPA) Biomarker Activity (AID 2283038); conditions: primary human bronchial epithelial cells; actives raise or lower the signal;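 further: uPA protein level quantified by ELISA in cell cultures; uPA read one day after compound addition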
Method in brief: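 ELISA for uPA on human primary bronchial epithelial cultures 24 h post-treatment, gain or loss against DMSO. Parallel SRB staining (0.1% after 10% TCA fixation, 560 nm) assessed overt cytotoxicity.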

[11] = read-out: Urokinase-type plasminogen activator receptor (uPAR), PLAUR (gene 5329); experiment: BSK_BE3C_uPAR: BioMAP Diversity Plus: BE3C Assay for Urokinase-type plasminogen activator receptor (uPAR) Biomarker Activity (AID 2283039); conditions: primary human bronchial epithelial cells; actives raise or lower the signal;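 further: uPAR protein level measured by ELISA on the cells; cells exposed to compound for one day before measurement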
Method in brief: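 Primary human bronchial epithelial cells dosed for 24 h; uPAR quantified by ELISA with bidirectional fitting against DMSO. Overt cytotoxicity assessed in parallel cultures by SRB total-protein staining (0.1% SRB, 560 nm).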

[12] = read-out: Interleukin-6 (IL6), IL6 (gene 3569); experiment: BSK_CASM3C_IL6: BioMAP Diversity Plus: CASM3C Assay for Interleukin-6 (IL6) Biomarker Activity for (AID 2283040); conditions: primary human coronary artery smooth muscle cells; actives raise or lower the signal
[13] = read-out: Interleukin-8 (IL8), CXCL8 (gene 3576); experiment: BSK_CASM3C_IL8: BioMAP Diversity Plus: CASM3C Assay for Interleukin-8 (IL8) Biomarker Activity (AID 2283042); conditions: primary human coronary artery smooth muscle cells; actives raise or lower the signal;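 further: IL-8 protein level quantified by ELISA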
[14] = read-out: Human Leukocyte Antigen - DR isotype (HLADR), HLA-DRA (gene 3122); experiment: BSK_CASM3C_HLADR: BioMAP Diversity Plus: CASM3C Assay for Human Leukocyte Antigen - DR isotype (HLADR) Biomarker Activity (AID 2283043); conditions: primary human coronary artery smooth muscle cells; actives raise or lower the signal;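 further: cell-surface HLA-DR protein level quantified by ELISA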
[15] = read-out: Macrophage colony-stimulating factor (MCSF), CSF1 (gene 1435); experiment: BSK_CASM3C_MCSF: BioMAP Diversity Plus: CASM3C Assay for Macrophage colony-stimulating factor (MCSF) Biomarker Activity (AID 2283044); conditions: primary human coronary artery smooth muscle cells; actives raise or lower the signal;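 further: M-CSF protein amount quantified by ELISA after 24 h exposure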
[16] = read-out: Low-density lipoprotein receptor (LDLR), LDLR (gene 3949); experiment: BSK_CASM3C_LDLR: BioMAP Diversity Plus: CASM3C Assay for Low-density lipoprotein receptor (LDLR) Biomarker Activity (AID 2283045); conditions: primary human coronary artery smooth muscle cells; actives raise or lower the signal;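 further: LDLR protein level on the cell surface quantified by ELISA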
[17] = read-out: Monocyte Chemoattractant Protein-1 (MCP1), CCL2 (gene 6347); experiment: BSK_CASM3C_MCP1: BioMAP Diversity Plus: CASM3C Assay for Monocyte Chemoattractant Protein-1 (MCP1) Biomarker Activity (AID 2283046); conditions: primary human coronary artery smooth muscle cells; actives raise or lower the signal;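 further: MCP-1 level quantified by ELISA 24 h after dosing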
[18] = BSK_CASM3C_Proliferation: Cell Proliferation Assessment in the BioMAP Diversity Plus: CASM3C Assay (AID 2283047); conditions: primary human coronary artery smooth muscle cells;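 further: sulforhodamine B total protein stain as relative cell number at 560 nm; sub-confluent cells exposed 48 h before staining; fitted both ways against DMSO so gain or loss of cell number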
[19] = read-out: Human Leukocyte Antigen - DR isotype (HLADR), HLA-DRA (gene 3122); experiment: BSK_BE3C_HLADR: BioMAP Diversity Plus: BE3C Assay for Human Leukocyte Antigen - DR isotype (HLADR) Biomarker Activity (AID 2283032); conditions: primary human bronchial epithelial cells; actives raise or lower the signal
Method in brief: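 Human primary bronchial epithelial cells (BE3C system) exposed to compound for 24 hours; cell-surface HLA-DR measured by ELISA, fitted bidirectionally relative to DMSO. Total protein by SRB in parallel cultures tracked cytotoxicity.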

[20] = read-out: Tissue plasminogen activator (tPA), PLAT (gene 5327); experiment: BSK_BE3C_tPA: BioMAP Diversity Plus: BE3C Assay for Tissue plasminogen activator (tPA) Biomarker Activity (AID 2283041); conditions: primary human bronchial epithelial cells; actives raise or lower the signal;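 further: tPA level quantified by ELISA one day after compound addition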
Method in brief: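 Primary human bronchial epithelial cells in the BE3C system, exposed to compound for 24 h. tPA was quantified by ELISA; DMSO served as baseline, with gain or loss of signal fitted. Cytotoxicity checked in parallel cultures by SRB total-protein staining.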

Measured: AC50

CNC(=O)Oc1cccc2ccccc12
active: [5] 20 µM | [18] 26.2 µM
not listed: [19] | [20]
inactive: all other assays above

CC1(C)C(C=C(Cl)Cl)C1C(=O)OC(C#N)c1cccc(Oc2ccccc2)c1 (stereo not drawn)
not listed: [19] | [20]
inactive: all other assays above

COCc1cnc(C2=NC(C)(C(C)C)C(=O)N2)c(C(=O)O)c1 (stereo not drawn)
not listed: [3]
inactive: all other assays above

N#Cc1c[nH]cc1-c1cccc2c1OC(F)(F)O2
active: [3] 14.7 µM | [5] 20 µM | [18] 20 µM
not listed: [19] | [20]
inactive: all other assays above

CO/N=C(/C1=NOCCO1)c1ccccc1Oc1ncnc(Oc2ccccc2Cl)c1F
active: [19] 11.1 µM | [16] 13.5 µM | [18] 12.9 µM
not listed: [3]
inactive: all other assays above

Cn1c(-c2ccccc2)cc(-c2ccccc2)[n+]1C
active: [19] 3.97 µM | [6] 16.5 µM
inactive: all other assays above

CC1(C)CON(Cc2ccccc2Cl)C1=O
active: [8] 37.2 µM
inactive: all other assays above

CC(C)N1C(=O)c2ccccc2NS1(=O)=O
not listed: [8] | [17] | [19]
inactive: all other assays above

COc1cc(Cl)c(OC)cc1Cl
inactive: all assays above

CN/C(=N\[N+](=O)[O-])NCc1cnc(Cl)s1
not listed: [20]
inactive: all other assays above

Cc1cc(C)nc(Nc2ccccc2)n1
not listed: [20]
inactive: all other assays above

CNC(=O)N(C)c1nnc(C(C)(C)C)s1
not listed: [19]
inactive: all other assays above

Cc1c(COC(=O)[C@@H]2[C@H](/C=C(\Cl)C(F)(F)F)C2(C)C)cccc1-c1ccccc1
active: [2] 4.98 µM | [5] 3.91 µM
not listed: [19] | [20]
inactive: all other assays above

CCOP(=S)(OCC)Oc1nc(Cl)n(C(C)C)n1
active: [2] 3.97 µM
not listed: [3]
inactive: all other assays above
